Some structures have more than one record in an assay (separate samples or runs), and their calls can disagree. Activity calls are given as the source filed them. The calls were made as follows: active = hit-call score of the fitted dose curve at least 0.9, where 1 is the maximum; inactive = score below 0.9.

As usually defined, the AC50 is the concentration at which the activity in the assay is half-maximal.

A short description of one experiment: CCTE_Shafer_MEA_dev_network_spike_number: CCTE's Neural Network Formation Assay for Number of Network Spikes, Shafer Lab (AID 2284048).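 Also: synchronized bursts across electrodes counted on days 5 7 9 12 and integrated as AUC.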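 As to AC50: fit as a loss of signal meaning fewer network spikes than DMSO.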 An outline of the steps:
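Extracellular recordings from 16-electrode wells track network formation in rat cortical cultures under continuous treatment from plating. The endpoint is network spike number, expressed as AUC across DIV 5–12 relative to DMSO vehicle.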
Turning to `CC(C)c1ccc(C(=O)N=C(N)N)cc1S(C)(=O)=O`, the call was inactive.

In the case of `C=CCc1ccc(O)c(OC)c1`, the outcome was inactive.

As for `O=c1[nH]cc(F)c(=O)[nH]1`, the concentration at half-maximal activity (AC50) was 974 nM (active).

As to `CC(=O)Oc1ccccc1C(=O)O`, the result was inactive.

With `C[Si]1(C)O[Si](C)(C)O[Si](C)(C)O[Si](C)(C)O1`, the compound was called inactive.

For `CCCc1cc(=O)[nH]c(=S)[nH]1`, the result was inactive.

Regarding `FC(F)(F)C(F)(F)C(F)(F)C(F)(F)C(F)(F)C(F)(F)CCI`, the compound was classed as inactive.

For `OC[C@@H](O)[C@@H](O)[C@H](O)[C@H](O)CO`, the outcome was inactive.

Regarding `Cc1cc(=O)[nH]c(=S)[nH]1`, the outcome was inactive.

The nature of the next experiment: CCTE_Shafer_MEA_dev_network_spike_peak: CCTE's Neural Network Formation Assay for Mean Number of Electrodes in Network Spike, Shafer Lab (AID 2284049).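 As to AC50: fitted for loss of signal meaning fewer electrodes in network spikes than DMSO.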 An outline of the steps:
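Continuous 12-day exposure of rat cortical cultures, starting at plating, on MEA plates. Endpoint: electrodes participating in network-spike peaks, AUC across DIV 5–12, DMSO as negative control.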
Consider `CC(C)c1ccc(C(=O)N=C(N)N)cc1S(C)(=O)=O`, for which the result was inactive.

Consider `C=CCc1ccc(O)c(OC)c1`, for which the outcome was inactive.

In the case of `O=c1[nH]cc(F)c(=O)[nH]1`, the AC50 was 1200 nM (active).

In the case of `CC(=O)Oc1ccccc1C(=O)O`, the outcome was inactive.

Take `C[Si]1(C)O[Si](C)(C)O[Si](C)(C)O[Si](C)(C)O1`: the compound was classed as inactive.

Turning to `CCCc1cc(=O)[nH]c(=S)[nH]1`, the AC50 was 23000 nM (active) and the result was inactive.

As for `FC(F)(F)C(F)(F)C(F)(F)C(F)(F)C(F)(F)C(F)(F)CCI`, the compound was classed as inactive.

On to `OC[C@@H](O)[C@@H](O)[C@H](O)[C@H](O)CO`, for which the outcome was inactive.

In the case of `Cc1cc(=O)[nH]c(=S)[nH]1`, the call was inactive.

For the origin of these results see PubChem BioAssay (EPA / NIEHS).
